Compound activity: PubChem, National Center for Advancing Translational Sciences (NCATS)
LDHA inh – inhibitors of human lactate dehydrogenase A; P00338; AID 1347041; activity change, % (values are at about 110 or 230 µM); purified LDHA, NADH/diaphorase-resazurin fluorescence; active compounds read low; 0.15% of 480,000 active; in the data active means activity change below about -30%; inconclusive means mostly about -25% to -30%;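 further: plate controls were DMSO wells for no effect and wells without enzyme for full effect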
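Enzyme activity of human lactate dehydrogenase 5 (2 nM; 0.06 mM NADH, 0.2 mM pyruvate, 5 min, RT) is measured via a resazurin/diaphorase fluorescence readout of residual NADH.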
mIDH1 inhibitor – inhibitors of human mutant IDH1 R132H. IDH1-R132H enzyme, NADPH consumption, diaphorase/resazurin fluorescence. Potency, µM (titrated, usually from 76.6 µM), without a hit: at the highest dose activity change, negative = inhibition, actives largely listed as inhibitors. 0.093% of 390,000 active. O75874; further: potency means the concentration at half of the fitted maximal effect; on the % scale 0 is the no-effect control and ±100 the full control effect; nearly all actives have a fitted effect of over 65% in size
Target sequence (O75874 whole entry R132H, stated change not applied): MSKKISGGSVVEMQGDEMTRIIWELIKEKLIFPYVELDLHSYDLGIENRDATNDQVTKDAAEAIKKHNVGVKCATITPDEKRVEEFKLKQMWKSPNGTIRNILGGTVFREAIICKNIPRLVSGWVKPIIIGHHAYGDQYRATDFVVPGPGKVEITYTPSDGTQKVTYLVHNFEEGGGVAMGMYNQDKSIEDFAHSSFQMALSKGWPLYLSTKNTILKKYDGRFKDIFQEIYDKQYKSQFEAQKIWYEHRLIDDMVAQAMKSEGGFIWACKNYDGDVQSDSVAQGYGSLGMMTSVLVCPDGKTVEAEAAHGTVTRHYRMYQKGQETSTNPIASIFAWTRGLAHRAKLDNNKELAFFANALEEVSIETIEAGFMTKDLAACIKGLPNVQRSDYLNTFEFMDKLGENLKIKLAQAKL
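IDH1-R132H (0.5 ug/mL dispensed) in pH 7.5 Tris buffer was preincubated 30 min with compound, then given a substrate mix of 0.016 mM NADPH and 2 mM alpha-KG for 80 min at room temperature; remaining NADPH was read by diaphorase/resazurin fluorescence.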
Nrf2 activator – activators of Nrf2 (ARE) signaling | AREc32 ARE-luciferase reporter (MCF7-derived line), luminescence, 24 h | Potency, µM (doses to about 46.1 µM), for inactives: at the top dose activation, most hits filed as activators | 0.31% of 410,000 active | AID 624171; further: potency means the concentration at half of the fitted maximal effect; % of control where 0% means no effect; nearly all actives have a fitted effect of over 65% in size
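Luciferase luminescence (Steady-Glo, 30 min at room temperature) served as the read-out of ARE activation in AREc32 cells treated with compounds for 24 hr at 37 deg C.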
Nrf2 block – inhibitors of Nrf2 signaling | 2.1% of 360,000 active | A549 ARE-Fluc reporter, luciferase luminescence, 18-24 h | Potency, µM (top dose mostly 46 µM), inactives show top-dose activity change, negative = inhibition, usual class: inhibitors; further: potency means the concentration at half of the fitted maximal effect; on the % scale 0 is the no-effect control and ±100 the full control effect; nearly all actives have a fitted effect of over 60% in size
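Reporter: ARE-Fluc in A549. Exposure: 18-24 h, 37 °C, 5% CO2, 5% FBS OPTI-MEM. Readouts: fluorescent cytotoxicity (CellTiter-Fluor), then luminescent Nrf2 signal after BugLite.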
ALOX12 inh – inhibitors of human 12S-lipoxygenase ALOX12. P18054. purified 12hLO, xylenol orange hydroperoxide absorbance. Potency, µM (highest dose often 108 µM), without a hit: at the top dose activity change, negative = inhibition, actives largely listed as inhibitors. 1.1% of 580,000 active; further: potency means the concentration at half of the fitted maximal effect; on the % scale 0 is the no-effect control and ±100 the full control effect
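Purified human 12hLO at 150 nM in 25 mM Hepes, 0.01% Triton X-100, pH 7.0, preincubated 15 min at room temperature with compound. Reaction started with 40 uM arachidonic acid, 30 min at room temperature. Hydroperoxide measured by Fe-xylenol orange, 573/405 nm absorbance ratio.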
A549 tox – counter-screen for Nrf2 inhibitors: cytotoxicity in A549 cells; 0.16% of 390,000 active; Potency, µM (highest dose often 46 µM), for the others: at the highest dose activity change, negative = cytotoxicity, usual class: inhibitors; A549 ARE-Fluc cells, CellTiter-Fluor viability, 18-24 h; further: potency means the concentration at half of the fitted maximal effect; on the % scale 0 is the no-effect control and ±100 the full control effect
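A549 ARE_Fluc cells in 5% FBS OPTI-MEM were exposed to compounds in concentration-response for 18-24 h at 37 deg C. Viability was read by CellTiter-Fluor fluorescence (Ex 405/Em 525) after 30 min, before the luciferase read.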
Starred values were filed as active, the others as inactive; ? = inconclusive; . = no result shown; [ ] = remark or other dose. The list is not random: actives were taken first. Their share in the collection is about 2.7%. Unless noted, the call rests on the fitted dose curve; in most records, active means well fitted curve in the direction sought with a large enough effect; inconclusive means small, poorly fitted or top-dose-only effect, or another doubt; inactive means no such curve, though single readings can be large; an effect the other way counts as inactive or inconclusive.

SMILES	LDHA inh	mIDH1 inhibitor	Nrf2 activator	Nrf2 block	ALOX12 inh	A549 tox
CCOC(=O)C1CCCN(C(=O)C2CC(c3ccc(CC)cc3)CN(C(=O)c3ccoc3)C2)C1 (stereo not given)	.	.	.	.	-9.3%	.
Cc1ccc(S(=O)(=O)/C=C\C#N)cc1	.	.	.	.	64.4%	.
CN1CCN(C(=O)c2cccnc2-c2nc3ccccc3s2)CC1	16.7	.	.	.	31.6µM*	.
CCn1c(=O)cc(SCC(=O)Nc2ccc(C)c(F)c2)c2ccccc21	-12.4	-18.1%	-0.5%	23.1µM*	2.8%	-3.9%
CN(c1cccc(NC(=O)c2ccc(N(C)S(=O)(=O)c3ccccc3)cc2)c1)S(C)(=O)=O	1.9	9.9%	-0.3%	14.6µM*	-1.2%	-14.8%
O=C(Nc1cccc(Cl)c1)c1cnc(N2CCCCC2)c2ccccc12	2.9	.	.	.	-8.3%	.
CCOc1ccccc1N1CCN(CC(=O)Nc2cc(Cl)ccc2Cl)CC1	-0.6	.	.	.	-16.2%	.
O=C(CSc1nnc(-c2ccccc2Br)n1-c1ccccc1)c1ccc(F)cc1	-7.8	-15.2%	5.2%	18.4µM*	-10.5%	?
CCOc1ccccc1-n1c(CN2CCN(C(=O)c3ccco3)CC2)nc2ccccc2c1=O	1.9	7.3%	-1.1%	16.4µM*	4.9%	-22.2%
CC1CCN(c2ccc(NC(=O)c3nn(-c4ccccc4)c(=O)c4ccccc34)cc2)CC1	-1.3	.	.	.	-41.8%	.
CCCCn1c(-c2csc3ccccc23)n[nH]c1=S	-4.6	3.2%	1.8%	1.7%	?	1.7%
Fc1cc(Br)ccc1OCc1cc(-c2cccs2)on1	6.3	.	.	.	?	.
Cc1ccc2[nH]c3c(N4CCN(Cc5ccccc5)CC4)ncnc3c2c1	1.8	-1.0%	-1.5%	9.2µM*	-25.0%	?
CCc1ccc(-c2cc(C(=O)N3N=C(C(F)F)CC3(O)C(F)F)c3ccccc3n2)cc1 (stereo not given)	3.3	-4.2%	4.1%	20.6µM*	1.4%	23.1µM*
Cc1ccc(NC(=O)c2nc[nH]c2C(=O)N2CCN(C(=O)OC(C)(C)C)CC2)cc1	-5.9	-8.7%[38.3 µM]	0.6%	2.2%	15.3%	4.4%
O=C(c1ccccc1)N1Cc2[nH]cnc2C[C@H]1c1nc(-c2ccncc2)no1	.	.	.	.	42.6%[176 µM]	.
CC(C)(C)N/N=C/c1cc(Cl)cc([N+](=O)[O-])c1O	7.0	3.2%	2.9%	1.4%	15.8µM*	-8.1%
Cc1cc(F)ccc1S(=O)(=O)Nc1ccccc1-c1n[nH]c(C2CC2)n1	2.1	.	.	.	?	.
CC(C)c1nnc(NC(=O)c2c(O)c3cccc4c3n(c2=O)CCC4)s1	0.5	-1.7%	1.9%	16.4µM*	41.6%	?
O=C(CSc1nc(=O)n(Cc2ccccn2)c2c1CCC2)Nc1ccccc1	0.2	-17.0%	3.2%	25.9µM*	-13.5%	0.6%
N#Cc1cccnc1N1CCN(C(C(=O)O)c2c[nH]c3ccc(Br)cc23)CC1 (stereo not given)	2.2	.	.	.	?	.
COc1cccc(C2=C(C(C)=O)Sc3nncn3N2C(C)=O)c1	-17.4	?	22.6%	.	3.1%	-10.8%
O=C(O/N=C1\CCS(=O)(=O)c2sccc21)c1c(F)cccc1F	-17.1	-1.1%	-0.4%	11.7%	0.0%	0.0%
O=C(CN1CCCC1c1cccs1)C12CC3CC(CC(C3)C1)C2 (stereo not given)	-0.2	.	.	.	6.31µM*	.
COc1cc2c(cc1OC)/C(=C/C(=O)c1ccc(OC)c([N+](=O)[O-])c1)NCC2	-1.7	-0.3%	6.0%	?	-26.3%	-24.1%
CCCN(CCC)C(=O)CSc1nc2n[nH]c(C)c2c(=N)n1-c1ccc(OC)cc1	5.7	2.2%	-0.7%	18.4µM*	9.7%	?
Cc1ccc(-c2ccc(/C=C3\SC(N4CCOCC4)=NC3=O)o2)cc1	4.4	?	11.5%	-25.3%	35.5µM*	?
COc1ccc(-c2cc(C(=O)O)c3cc(Br)ccc3n2)cc1OC	7.8	.	.	.	?	.
O=C(c1ccco1)N1CCN(c2nc(C3CC3)nc3sc4c(c23)CCCC4)CC1	2.9	-7.8%	2.7%	23.1µM*	.	?
